In PubChem BioAssay (NCATS):
Results filed as inconclusive are left out. Active and inactive are the calls of the source. Unless noted, calls come from the whole dose curve; as a rule, active = well fitted curve in the direction sought with a large enough effect; inconclusive = small, poorly fitted or top-dose-only effect, or another doubt; inactive = no such curve, though single readings can be large; an effect the other way counts as inactive or inconclusive.

Assays:
[1] = AP1 Signaling Pathway (AID 357; active = well fitted curve in either direction with a large enough effect, not every such curve was filed as active;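 note: ME-180 reporter cells stimulated with EGF at its EC50 level; % is set by controls: 0 for no effect and ±100 for the full control effect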)
Outline: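 Beta-lactamase reporter under AP-1 response element, ME-180 background. Stimulus: EC50 EGF. Compound exposure 5 h, 37 °C. Detection: CCF4, 2.5 h RT, 460/530 nm. Values: AC50 from titration.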

[2] = NFAT Signaling Pathway (AID 444; active = well fitted curve in either direction with a large enough effect, not every such curve was filed as active;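 note: carbachol stimulus at about its EC50 of 1 µM final; % is set by controls: 0 for no effect and ±100 for the full control effect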); settings: Jurkat NFAT-bla M1, carbachol, beta-lactamase ratio, 5 h; at 17.2 µM (top of the series) unless noted
Outline: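 Read-out: CCF4 FRET ratio (460 nm/530 nm) after 1 h RT dye loading, used for %activity and AC50 from titration series. Cells: Jurkat NFAT-β-lactamase/M1 line, treated with compound plus 1 uM carbachol for 5 h, 37 °C.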

[3] = Stat Signaling Pathway (AID 446; active = well fitted curve in either direction with a large enough effect, not every such curve was filed as active;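 note: ME-180 cervical cancer cells given 40 pM IL-6 alongside compound; SIE-controlled beta-lactamase reporter measured as 460/530 nm FRET emission ratio; % is set by controls: 0 for no effect and ±100 for the full control effect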)
Outline: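 FRET read-out (405 nm excitation, 460/530 nm emission) of a beta-lactamase reporter under a STAT-inducible element in ME-180 cervical carcinoma cells. Cells with compound receive 40 pM IL-6 for 5 h. Values are normalised to AC90 stimulation and AC90 JAK-inhibitor controls.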

[4] = target: Mitogen-activated protein kinase 10 (Mus musculus) (UniProt Q61831); assay: JNK3 AlphaScreen Assay (AID 530; active = well fitted curve in either direction with a large enough effect, not every such curve was filed as active;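 note: kinase came from lysate of stimulated human HepG2 cells; signal reports phosphorylation of biotinylated GST-cJun 1-79 at Ser73 with 10 µM ATP; % is set by controls: 0 for no effect and ±100 for the full control effect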)
Outline: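 qHTS titrations with 15 min compound pre-incubation before adding ATP (10 uM final). Read-out: AlphaScreen of Ser73-phosphorylated biotin-GST-cJun using HepG2 lysate JNK3 activated by IL-1β and TNFα.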

[5] = qHTS Assay for Lipid Storage Modulators (AID 1519; calls by dose curve); settings: Drosophila S3 cells, BODIPY lipid droplet/cell ratio, laser cytometry, cells loaded with oleic acid; for activity change, negative = inhibition: at 25.7 µM (top of the series)
Outline: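 Cells seeded at 5,000 per well were treated with compounds over a concentration series and loaded with oleic acid (400 uM, as added). Lipid droplet fluorescence (488 nm excitation, 500-530 nm channel) was read by laser-scanning cytometry and normalized to 20 uM Triacsin C.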

[6] = target: ATP-dependent 6-phosphofructokinase (Trypanosoma brucei brucei) (UniProt O15648); assay: qHTS Assay to Find Inhibitors of T. brucei phosphofructokinase: hit validation (AID 492961)
Outline: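 In this biochemical qHTS validation, titrated compounds were tested against 1.25 nM PFK with 0.1 mM ATP and 0.5 mM F6P. Percent activity came from controls lacking or containing enzyme.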

[7] = target: Ubiquitin carboxyl-terminal hydrolase 1 (Homo sapiens) (UniProt O94782); assay: Inhibitors of USP1/UAF1: Pilot qHTS (AID 504865);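 note: rhodamine fluorescence freed from ubiquitin-rhodamine substrate followed over time; top concentration of the series differs between compounds; % is set by controls: 0 for no effect and ±100 for the full control effect; nearly all actives have a fitted effect of over 35% in size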
Outline: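 Deubiquitinase activity followed as kinetic rhodamine fluorescence release from 150 nM Ub-Rho. 1 nM USP1/UAF1 with compound, after 15 min room-temperature preincubation, in HEPES pH 7.8 buffer containing TCEP, EDTA, BSA and Tween-20.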

[8] = target: Luciferin 4-monooxygenase (Photinus pyralis) (UniProt P08659); assay: Biochemical firefly luciferase enzyme assay for NPC (AID 624030);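 note: purified P. pyralis luciferase at 10 nM with luciferin and ATP substrate; 0% = DMSO and -100% = full luciferase inhibition by PTC124 control; nearly all actives have a fitted effect of over 70% in size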
Outline: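 Direct inhibition of firefly luciferase enzyme (10 nM final, 50 mM Tris Acetate) assessed by luminescence within 5 minutes. Percent activity scaled between DMSO and PTC124 positive control, with concentration-effect curves classified by fit quality and response.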

[9] = qHTS profiling for inhibitors of Plasmodium falciparum proliferation (AID 504749); note: nearly all actives have a fitted effect of over 60% in size; note: potency is the fitted concentration of half-maximal effect;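 for activity, negative = inhibition: 0% = DMSO vehicle and full inhibition = artemisinin control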; settings: P. falciparum in erythrocytes, SYBR Green DNA, 72 h, at 12.8 µM (top of the series)
Outline: (§1)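 SYBR Green fluorescence of parasite DNA, read after lysis and overnight dark incubation, measured growth over 72 h in erythrocyte culture at 0.3% parasitemia and 2.5% hematocrit. Data normalised to DMSO and 0.29 uM artemisinin, with plate-drift correction.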

C2A = assay: as above; settings: P. falciparum in erythrocytes, SYBR Green DNA, 72 h; series mostly up to 12.8 µM
Outline: as §1

CP238 = assay: as above; settings: P. falciparum in erythrocytes, SYBR Green DNA, 72 h; series mostly up to 12.8 µM
Outline: as §1

CP252 = assay: as above; settings: P. falciparum in erythrocytes, SYBR Green DNA, 72 h; series mostly up to 12.8 µM
Outline: as §1

DIV14 = assay: as above; settings: P. falciparum in erythrocytes, SYBR Green DNA, 72 h; series mostly up to 12.8 µM
Outline: as §1

JCK = assay: as above; settings: P. falciparum in erythrocytes, SYBR Green DNA, 72 h; series mostly up to 12.8 µM
Outline: as §1

N140 = assay: as above; settings: P. falciparum in erythrocytes, SYBR Green DNA, 72 h; series mostly up to 12.8 µM
Outline: as §1

SC27B = assay: as above; settings: P. falciparum in erythrocytes, SYBR Green DNA, 72 h; series mostly up to 12.8 µM
Outline: as §1

W2 = assay: as above; settings: P. falciparum in erythrocytes, SYBR Green DNA, 72 h; series mostly up to 12.8 µM
Outline: as §1

[10] = target: 3',5'-cyclic-AMP phosphodiesterase 4B (Homo sapiens) (UniProt Q07343); assay: qHTS Assay for Inhibitors of PDE-IV (AID 607; active = well fitted activation curve with a large enough effect in the main read-out, with a control signal flat, not every such curve was filed as active; note: % of control where 0% means no effect)
Outline: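 Cell-based read-out of cAMP via a modified cyclic nucleotide-gated channel and membrane potential dye (535/590 nm) in HEK293 cells expressing PDE4 endogenously. Compounds tested up to 22.9 uM final; 100 uM RO 20-1724 reference.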

[11] = target: Glucocorticoid receptor (Homo sapiens) (UniProt P04150); assay: GR-GFP Redistribution (AID 450;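 active = compounds whose dose series gives a full or clear partial fitted curve of increased nuclear translocation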; note: potency is the fitted concentration of half-maximal effect); settings: U2OS GR-GFP nuclear translocation, laser cytometry, 2 h
[12] = target: Glucocorticoid receptor (Homo sapiens) (UniProt P04150); assay: GR-EFC Redistribution (AID 451; calls by dose curve; note: potency is the fitted concentration of half-maximal effect); settings: CHO-K1 GR-EFC translocation, beta-gal luminescence, 2 h
Outline: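 Translocation of GR-ED fusion to nuclear EA restores b-gal, read by luminescence after 1 h room-temperature detection. Engineered CHO-K1 biosensor cells, 1,000/well, exposed 2 h at 37 C to titrations up to 46 uM final.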

[13] = measured here: cell count channel max response
[14] = measured here: lipid channel max response

Sequence of Glucocorticoid receptor (Homo sapiens) (P04150 whole entry, looked up, the tested form may be a part): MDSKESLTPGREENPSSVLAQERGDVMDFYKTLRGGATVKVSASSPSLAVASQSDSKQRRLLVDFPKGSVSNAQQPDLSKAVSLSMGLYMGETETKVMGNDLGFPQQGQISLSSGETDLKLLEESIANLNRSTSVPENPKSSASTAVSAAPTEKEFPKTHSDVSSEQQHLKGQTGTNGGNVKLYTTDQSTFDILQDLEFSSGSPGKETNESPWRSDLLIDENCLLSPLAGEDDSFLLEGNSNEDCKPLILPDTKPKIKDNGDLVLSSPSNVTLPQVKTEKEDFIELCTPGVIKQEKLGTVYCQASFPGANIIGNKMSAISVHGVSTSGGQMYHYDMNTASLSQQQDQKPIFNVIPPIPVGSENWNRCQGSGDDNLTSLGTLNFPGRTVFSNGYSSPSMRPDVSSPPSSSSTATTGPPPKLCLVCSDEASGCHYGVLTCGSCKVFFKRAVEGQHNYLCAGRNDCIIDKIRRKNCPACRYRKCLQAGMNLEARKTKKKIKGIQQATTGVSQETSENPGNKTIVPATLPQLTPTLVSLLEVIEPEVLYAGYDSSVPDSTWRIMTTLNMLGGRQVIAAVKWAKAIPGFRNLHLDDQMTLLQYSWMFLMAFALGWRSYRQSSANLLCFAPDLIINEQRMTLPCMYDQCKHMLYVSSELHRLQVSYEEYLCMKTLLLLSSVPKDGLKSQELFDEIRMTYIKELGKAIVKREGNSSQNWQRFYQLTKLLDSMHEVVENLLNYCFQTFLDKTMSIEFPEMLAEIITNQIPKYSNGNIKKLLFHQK
Sequence of 3',5'-cyclic-AMP phosphodiesterase 4B (Homo sapiens) (Q07343 whole entry, looked up): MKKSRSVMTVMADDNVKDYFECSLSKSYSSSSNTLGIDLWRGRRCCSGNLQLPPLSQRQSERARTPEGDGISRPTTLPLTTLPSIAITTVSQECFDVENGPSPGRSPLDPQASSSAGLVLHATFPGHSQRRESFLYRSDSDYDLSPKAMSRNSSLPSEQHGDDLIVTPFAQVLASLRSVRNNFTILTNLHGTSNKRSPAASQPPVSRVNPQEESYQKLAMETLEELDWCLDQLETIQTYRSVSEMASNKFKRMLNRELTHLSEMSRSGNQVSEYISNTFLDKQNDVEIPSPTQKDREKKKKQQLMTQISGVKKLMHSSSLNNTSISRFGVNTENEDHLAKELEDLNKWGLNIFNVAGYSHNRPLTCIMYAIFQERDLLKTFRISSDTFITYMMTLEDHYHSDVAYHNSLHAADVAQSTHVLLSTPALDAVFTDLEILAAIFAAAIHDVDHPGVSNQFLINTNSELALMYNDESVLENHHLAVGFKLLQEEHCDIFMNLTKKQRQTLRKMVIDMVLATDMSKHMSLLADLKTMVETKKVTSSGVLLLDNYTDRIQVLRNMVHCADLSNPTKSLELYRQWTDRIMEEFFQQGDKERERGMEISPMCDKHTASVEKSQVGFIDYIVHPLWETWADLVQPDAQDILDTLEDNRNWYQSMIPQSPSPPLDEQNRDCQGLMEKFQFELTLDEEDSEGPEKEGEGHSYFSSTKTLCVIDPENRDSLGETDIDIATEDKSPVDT
Sequence of ATP-dependent 6-phosphofructokinase (Trypanosoma brucei brucei) (O15648 whole entry, looked up): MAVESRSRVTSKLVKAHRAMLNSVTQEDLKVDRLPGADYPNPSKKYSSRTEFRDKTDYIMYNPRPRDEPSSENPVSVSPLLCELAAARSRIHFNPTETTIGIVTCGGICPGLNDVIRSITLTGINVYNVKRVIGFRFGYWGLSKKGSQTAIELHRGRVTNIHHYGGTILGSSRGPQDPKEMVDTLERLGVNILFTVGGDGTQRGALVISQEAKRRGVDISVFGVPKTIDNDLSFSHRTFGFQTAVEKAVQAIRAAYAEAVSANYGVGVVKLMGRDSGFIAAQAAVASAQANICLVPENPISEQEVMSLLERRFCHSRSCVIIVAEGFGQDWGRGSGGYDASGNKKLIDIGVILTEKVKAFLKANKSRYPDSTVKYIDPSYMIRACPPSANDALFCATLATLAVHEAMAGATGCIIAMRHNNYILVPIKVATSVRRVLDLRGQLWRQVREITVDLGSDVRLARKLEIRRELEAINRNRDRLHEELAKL
Sequence of Ubiquitin carboxyl-terminal hydrolase 1 (Homo sapiens) (O94782 whole entry, looked up): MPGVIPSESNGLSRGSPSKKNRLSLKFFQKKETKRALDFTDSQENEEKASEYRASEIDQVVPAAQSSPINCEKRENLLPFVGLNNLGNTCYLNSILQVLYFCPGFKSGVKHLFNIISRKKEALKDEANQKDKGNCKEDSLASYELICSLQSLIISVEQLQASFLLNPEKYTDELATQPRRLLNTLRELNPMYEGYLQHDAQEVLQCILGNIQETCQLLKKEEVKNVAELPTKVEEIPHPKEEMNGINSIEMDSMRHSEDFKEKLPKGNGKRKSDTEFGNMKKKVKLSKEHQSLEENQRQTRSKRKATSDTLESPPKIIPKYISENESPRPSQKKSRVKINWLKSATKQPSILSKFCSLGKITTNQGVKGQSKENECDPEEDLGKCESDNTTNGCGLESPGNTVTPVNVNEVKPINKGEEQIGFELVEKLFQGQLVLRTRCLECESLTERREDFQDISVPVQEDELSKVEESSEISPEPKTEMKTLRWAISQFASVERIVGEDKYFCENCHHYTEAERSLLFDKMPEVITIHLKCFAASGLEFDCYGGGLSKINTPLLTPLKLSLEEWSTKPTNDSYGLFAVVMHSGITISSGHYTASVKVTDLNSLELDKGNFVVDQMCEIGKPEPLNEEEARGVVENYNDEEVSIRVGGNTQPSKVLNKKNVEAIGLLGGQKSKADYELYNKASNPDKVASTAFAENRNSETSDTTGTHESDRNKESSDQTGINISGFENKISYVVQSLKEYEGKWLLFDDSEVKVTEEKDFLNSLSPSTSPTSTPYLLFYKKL
Sequence of Luciferin 4-monooxygenase (Photinus pyralis) (P08659 whole entry, looked up): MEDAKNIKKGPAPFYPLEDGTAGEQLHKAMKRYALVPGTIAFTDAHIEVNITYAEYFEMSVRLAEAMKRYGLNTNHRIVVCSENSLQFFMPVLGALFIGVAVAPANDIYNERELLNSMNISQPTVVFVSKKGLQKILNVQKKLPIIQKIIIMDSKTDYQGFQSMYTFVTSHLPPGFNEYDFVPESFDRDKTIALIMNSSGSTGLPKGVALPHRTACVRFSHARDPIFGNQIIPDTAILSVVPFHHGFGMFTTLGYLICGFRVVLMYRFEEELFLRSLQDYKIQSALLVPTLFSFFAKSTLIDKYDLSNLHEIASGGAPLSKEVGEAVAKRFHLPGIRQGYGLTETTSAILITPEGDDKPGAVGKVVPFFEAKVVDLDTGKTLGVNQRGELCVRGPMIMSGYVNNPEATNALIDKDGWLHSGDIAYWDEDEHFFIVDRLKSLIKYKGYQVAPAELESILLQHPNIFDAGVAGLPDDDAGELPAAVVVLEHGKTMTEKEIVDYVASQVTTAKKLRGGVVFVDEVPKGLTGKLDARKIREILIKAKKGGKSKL

C[C@@H]1C[C@H]2[C@@H]3C[C@H](F)C4=CC(=O)C=C[C@@]4(C)[C@]3(F)[C@H](O)C[C@]2(C)[C@@]1(O)C(=O)CO
-3.99%: max response [5, 14]
0.642%: max response [5, 13]
inactive: outcome [1] | activity change, negative = inhibition [2] 2.6% | outcome [3] | Potency [4] | activity change, negative = inhibition [5] -2.8% | outcome [6] | Potency [7] | Potency [8] | activity, negative = inhibition ([9]; parasite line A) 7.34% | activity, negative = inhibition ([9]; parasite line B) -3.91% | Potency (C2A) | Potency (CP238) | Potency (CP252) | Potency (DIV14) | Potency (JCK) | Potency (N140) | Potency (SC27B) | Potency (W2)

CCc1c(C)[nH]c2c1C(=O)[C@H](CN1CCOCC1)CC2
inactive: outcome [1] | activity change, negative = inhibition [2] -21.1% | outcome [3] | Potency [4] | outcome [10] | activity change, negative = inhibition [5] 0.521% | outcome [6] | Potency [8] | activity, negative = inhibition ([9]; parasite line A) 13% | activity, negative = inhibition ([9]; parasite line B) 6.66% | Potency (C2A) | Potency (CP238) | Potency (CP252) | Potency (DIV14) | Potency (JCK) | Potency (N140) | Potency (SC27B) | Potency (W2)
-8.85%: max response [5, 13]
-8.65%: max response [5, 14]

O=C(O)COCCN1CCN([C@@H](c2ccccc2)c2ccc(Cl)cc2)CC1
inactive: outcome [1] | outcome [3] | Potency [4] | outcome [10] | activity change, negative = inhibition [5] 0.348% | Potency [8] | activity, negative = inhibition ([9]; parasite line A) -5.9% | activity, negative = inhibition ([9]; parasite line B) 11.4% | Potency (C2A) | Potency (CP238) | Potency (CP252) | Potency (DIV14) | Potency (JCK) | Potency (N140) | Potency (SC27B)
-7.35%: max response [5, 14]
active: Potency (W2) 4.55 µM
-9.07%: max response [5, 13]

Cc1cccc(CN2CCN([C@@H](c3ccccc3)c3ccc(Cl)cc3)CC2)c1
-11.7%: max response [5, 13]
inactive: outcome [1] | outcome [3] | Potency [11] > 20.6 µM | Potency [12] > 20.6 µM | Potency [4] | outcome [10] | activity change, negative = inhibition [5] -11.4% | outcome [6] | Potency [8] | Potency (C2A) | Potency (CP238) | Potency (CP252) | Potency (JCK)
active: Potency (W2) 3.22 µM
-24.7%: max response [5, 14]

CC(C)(CO)[C@H](O)C(=O)NCCC(=O)O
inactive: outcome [1] | activity change, negative = inhibition [2] 8.26% | outcome [3] | Potency [4] | outcome [10] | activity change, negative = inhibition [5] -0.81%
6.98%: max response [5, 14]
7.75%: max response [5, 13]

C[C@@H](CNC1CCCCC1)OC(=O)c1ccccc1
-19.5%: max response [5, 14]
-16.8%: max response [5, 13]
active: Potency (DIV14) 3.61 µM | Potency (SC27B) 3.55 µM | Potency (W2) 2.28 µM
inactive: outcome [1] | outcome [3] | Potency [11] > 20.6 µM | Potency [12] > 20.6 µM | Potency [4] | outcome [10] | activity change, negative = inhibition [5] -3.84% | outcome [6] | Potency [7] | Potency [8] | Potency (C2A) | Potency (CP252)

O=C1C=CC(=O)c2c1ccc1c2ccc2ccccc21
inactive: Potency [11] > 20.6 µM | Potency [12] > 20.6 µM | Potency [4] | outcome [10] | activity change, negative = inhibition [5] -0.997%
active: activity change, negative = inhibition [2] -25.7%
-3.16%: max response [5, 14]
-0.715%: max response [5, 13]

Nc1ncnc2c1ncn2[C@@H]1O[C@H](COP(=O)(O)O)[C@@H](O)[C@@H]1O
-10.8%: max response [5, 14]
-10.2%: max response [5, 13]
inactive: activity change, negative = inhibition [2] -4.61% | Potency [11] > 20.6 µM | Potency [12] > 20.6 µM | Potency [4] | outcome [10] | activity change, negative = inhibition [5] -0.35% | Potency [7]

CCC(=O)OCC(=O)[C@@]1(OC(=O)CC)[C@H](C)C[C@@H]2[C@H]3CCC4=CC(=O)C=C[C@]4(C)[C@]3(Cl)[C@@H](O)C[C@@]21C
-5.37%: max response [5, 13]
inactive: activity change, negative = inhibition [2] -10.9% | outcome [3] | outcome [10] | activity change, negative = inhibition [5] -9.54%
-14.6%: max response [5, 14]
